For ten compounds, growth inhibition results are on record in PubChem BioAssay (NCI).

The nature of test [1]: NCI Yeast Anticancer Drug Screen. Data for the rad50 strain (AID 155).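 Also: 0% = growth of vehicle-only cultures of the same strain.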 Conditions: S. cerevisiae rad50 strain growth inhibition, hits give high values. The method, boiled down:
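A DNA repair-deficient yeast mutant serves as the test organism; compound-induced growth inhibition is calculated against vehicle-treated cells.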

Test [2] is described as follows: NCI Yeast Anticancer Drug Screen. Data for the mec2-1 strain (AID 157). Conditions: S. cerevisiae mec2-1 strain, hits give high values. The method, boiled down: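 mec2-1 yeast strain, carrying an alteration in DNA damage repair or cell cycle control, was exposed to compounds; growth inhibition was measured relative to vehicle-treated controls.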
Test [3] is described as follows: NCI Yeast Anticancer Drug Screen. Data for the sgs1 mgt1 strain (AID 161).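 Also: 0% = growth of cultures given vehicle only.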 Conditions: S. cerevisiae sgs1 mgt1 strain, hits give high values. In outline: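 This yeast growth screen uses a strain with defined DNA-repair lesions; compound-treated growth is compared with vehicle-treated growth.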
Test [4] is described as follows: NCI Yeast Anticancer Drug Screen. Data for the cln2 rad14 strain (AID 165).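 Also: 0% = growth equal to vehicle treated cultures.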 Conditions: S. cerevisiae cln2 rad14 strain, hits give high values. In outline: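 Yeast carrying cln2 and rad14 alterations (cell cycle control and DNA damage repair) were exposed to compounds. Growth inhibition was measured against vehicle-treated controls.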
Test [5] can be described thus: NCI Yeast Anticancer Drug Screen. Data for the bub3 strain (AID 167). Conditions: S. cerevisiae bub3 mutant strain, hits give high values. In outline: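 Inhibition values come from growth of compound-treated mutant yeast normalised to vehicle-treated controls.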
A short description of test [6]: NCI Yeast Anticancer Drug Screen. Data for the mlh1 rad18 strain (AID 175). Conditions: S. cerevisiae mlh1 rad18 strain growth inhibition, hits give high values. In outline:
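Growth inhibition of the yeast strain was measured after compound exposure and expressed relative to vehicle-treated controls. The strain carries defined defects in DNA damage repair.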

Setting [7] is: at 5.0 µM (retest, dose inferred, filed as 0.5).
[8] abbreviates: at 50.0 µM (retest, dose inferred, filed as 5.0).

The structures appear in SMILES notation. About 79,000 compounds went through this panel and 15% of them were active in at least one assay; those are over-represented in the sample as a whole. A number with no mark means an inactive call. Active and inactive are the calls of the source. Rule as the data show it: active = growth inhibition above about 70%; inactive = the rest.

On to `COc1ccc2c(c1)CN([C@@H](C)[C@H]1CC[C@H]3[C@@H]4CC[C@H]5C[C@@H](O)CC[C@]5(C)[C@H]4CC[C@]13C)CO2`, for which the growth inhibition in test [1] (setting [7]) was 90% (active); in test [1] (setting [8]) it was 99% (active); in test [1] (at 50.0 µM), 99% (active); in test [2] (setting [7]), 59%; in test [2] (setting [8]), 99% (active); in test [2] (at 50.0 µM), 99.3% (active). In addition, the growth inhibition in test [3] (setting [7]) was 97% (active); in test [3] (setting [8]), 100% (active); in test [3] (at 50.0 µM), 99.2% (active); in test [4] (setting [7]), 95% (active); in test [4] (setting [8]), 99% (active); in test [4] (at 50.0 µM), 98.2% (active). Also, the growth inhibition in test [5] (setting [7]) was 91% (active); in test [5] (setting [8]), 99% (active); in test [5] (at 50.0 µM) it was 98.7% (active); in test [6] (setting [7]), 97% (active); in test [6] (setting [8]), 99% (active); in test [6] (at 50.0 µM) it was 98.4% (active).
Turning to `COc1ccccc1NC(=O)/C(=C/c1ccccc1)C(C)=O`, the growth inhibition in test [1] (setting [7]) was -1%; in test [1] (setting [8]), 12%; in test [1] (at 50.0 µM), 48.6%; in test [2] (setting [7]), -2%; in test [2] (setting [8]), -2%; in test [2] (at 50.0 µM), -3.05%. The growth inhibition in test [3] (setting [7]) is 11%; in test [3] (setting [8]) it was 12%; in test [3] (at 50.0 µM), 16.7%; in test [4] (setting [7]), 1%; in test [4] (setting [8]), 21%; in test [4] (at 50.0 µM) it was 49.1%. Further, the growth inhibition in test [5] (setting [7]) is -2%; in test [5] (setting [8]) it was 25%; in test [5] (at 50.0 µM), -4.75%; in test [6] (setting [7]) it was 3%; in test [6] (setting [8]), 26%; in test [6] (at 50.0 µM), 66.5%.
On to `CCCCCCCCCCCCCCCCCCOS(=O)(=O)O` (tested in a mixture with another compound), for which the growth inhibition in test [1] (setting [7]) was 1%; in test [1] (setting [8]), 63%; in test [1] (at 50.0 µM), 56.4%; in test [2] (setting [7]), -35%; in test [2] (setting [8]), 76% (active); in test [2] (at 50.0 µM) it was 56.6%. Besides, the growth inhibition in test [3] (setting [7]) was -12%; in test [3] (setting [8]), 60%; in test [3] (at 50.0 µM), 68.7%; in test [4] (setting [7]), -30%; in test [4] (setting [8]), 49%; in test [4] (at 50.0 µM), 42.5%. Further, the growth inhibition in test [5] (setting [7]) is -31%; in test [5] (setting [8]) it was 77% (active); in test [5] (at 50.0 µM), 67.5%; in test [6] (setting [7]), -27%; in test [6] (setting [8]), 80% (active); in test [6] (at 50.0 µM), 57.5%.
`Clc1ccc(C2NC(c3ccccc3)c3c(ccc4ccccc34)O2)cc1` (stereo not given): the growth inhibition was -4% in test [1] (setting [7]); 26% in test [1] (setting [8]); 70.5% (active) in test [1] (at 50.0 µM); 7% in test [2] (setting [7]); 19% in test [2] (setting [8]); 66.2% in test [2] (at 50.0 µM). Moreover, the growth inhibition in test [3] (setting [7]) was 2%; in test [3] (setting [8]), 39%; in test [3] (at 50.0 µM) it was 27.1%; in test [4] (setting [7]), 1%; in test [4] (setting [8]), 15%; in test [4] (at 50.0 µM) it was 81.2% (active). For the same compound, the growth inhibition in test [5] (setting [7]) was 3%; in test [5] (setting [8]) it was 7%; in test [5] (at 50.0 µM), 58.6%; in test [6] (setting [7]) it was 27%; in test [6] (setting [8]), 53%; in test [6] (at 50.0 µM), 77.7% (active).
`Cc1nc(Nc2ccc(Cl)cc2)sc1C(=O)NNc1ccc([N+](=O)[O-])cc1[N+](=O)[O-]`: the growth inhibition in test [1] (setting [7]) is 24%; in test [1] (setting [8]) it was 24%; in test [1] (at 50.0 µM) it was 88.8% (active); in test [2] (setting [7]), 9%; in test [2] (setting [8]), 9%; in test [2] (at 50.0 µM) it was 90.2% (active). Also, the growth inhibition in test [3] (setting [7]) is -6%; in test [3] (setting [8]) it was -6%; in test [3] (at 50.0 µM) it was 90.5% (active); in test [4] (setting [7]), 9%; in test [4] (setting [8]) it was 9%; in test [4] (at 50.0 µM) it was 89.4% (active). Also, the growth inhibition was 10% in test [5] (setting [7]); 10% in test [5] (setting [8]); 92.8% (active) in test [5] (at 50.0 µM); 16% in test [6] (setting [7]); 16% in test [6] (setting [8]); 89.8% (active) in test [6] (at 50.0 µM).
With `Nc1ccc([N+](=O)[O-])cc1Nc1c2ccccc2nc2ccccc12`, the growth inhibition in test [1] (setting [7]) is 5%; in test [1] (setting [8]) it was 15%; in test [1] (at 50.0 µM), 82.3% (active); in test [2] (setting [7]), 2%; in test [2] (setting [8]), 5%; in test [2] (at 50.0 µM), 17.7%. The growth inhibition in test [3] (setting [7]) was 1%; in test [3] (setting [8]), 27%; in test [3] (at 50.0 µM), 40%; in test [4] (setting [7]) it was -1%; in test [4] (setting [8]), 34%; in test [4] (at 50.0 µM) it was -6.85%. Also, the growth inhibition in test [5] (setting [7]) is -4%; in test [5] (setting [8]) it was 17%; in test [5] (at 50.0 µM) it was -43.4%; in test [6] (setting [7]), 2%; in test [6] (setting [8]) it was 37%; in test [6] (at 50.0 µM), 31.4%.
For the compound `CCC(/C=C/C(C)C1CCC2C3CC=C4C/C(=N/NC(N)=O)CCC4(C)C3CCC12C)C(C)C` (stereo not given), the growth inhibition is -7% in test [1] (setting [7]); 6% in test [1] (setting [8]); 9.95% in test [1] (at 50.0 µM); -3% in test [2] (setting [7]); 2% in test [2] (setting [8]); 9.3% in test [2] (at 50.0 µM). Further, the growth inhibition in test [3] (setting [7]) was -3%; in test [3] (setting [8]) it was -5%; in test [3] (at 50.0 µM), 50.9%; in test [4] (setting [7]), -7%; in test [4] (setting [8]) it was -9%; in test [4] (at 50.0 µM), -1.15%. Besides, the growth inhibition in test [5] (setting [7]) was -3%; in test [5] (setting [8]) it was 2%; in test [5] (at 50.0 µM), 24.1%; in test [6] (setting [7]), -3%; in test [6] (setting [8]), 5%; in test [6] (at 50.0 µM), 28.9%.
Turning to `CCN(CC)CCCCNc1ccc(Cl)cc1`, the growth inhibition in test [1] (setting [7]) was -2%; in test [1] (setting [8]) it was 12%; in test [1] (at 50.0 µM) it was 38.2%; in test [2] (setting [7]), 1%; in test [2] (setting [8]) it was -2%; in test [2] (at 50.0 µM) it was 39.1%. For the same compound, the growth inhibition in test [3] (setting [7]) was -2%; in test [3] (setting [8]), 18%; in test [3] (at 50.0 µM) it was 53.9%; in test [4] (setting [7]), 2%; in test [4] (setting [8]), -3%; in test [4] (at 50.0 µM), -9.2%. The growth inhibition in test [5] (setting [7]) was -1%; in test [5] (setting [8]) it was 10%; in test [5] (at 50.0 µM), 44.5%; in test [6] (setting [7]) it was -7%; in test [6] (setting [8]), 8%; in test [6] (at 50.0 µM), 71.6% (active).
`COc1ccc2c(c1)CCCN2S(=O)(=O)c1ccc(N)cc1`: the growth inhibition was -1% in test [1] (setting [7]); 18% in test [1] (setting [8]); 45.5% in test [1] (at 50.0 µM); -3% in test [2] (setting [7]); 5% in test [2] (setting [8]); 27.1% in test [2] (at 50.0 µM). The growth inhibition in test [3] (setting [7]) was -2%; in test [3] (setting [8]) it was 16%; in test [3] (at 50.0 µM), 36.8%; in test [4] (setting [7]), 0%; in test [4] (setting [8]), 13%; in test [4] (at 50.0 µM), -6.65%. Moreover, the growth inhibition in test [5] (setting [7]) was 3%; in test [5] (setting [8]), 49%; in test [5] (at 50.0 µM), 32.2%; in test [6] (setting [7]), -2%; in test [6] (setting [8]), 12%; in test [6] (at 50.0 µM), 47%.
For the compound `CCN(C(=O)C(F)(F)F)c1ccc2c(c1)C(=O)c1ccccc1-2`, the growth inhibition in test [1] (setting [7]) was 0%; in test [1] (setting [8]), 34%; in test [1] (at 50.0 µM) it was 26.1%; in test [2] (setting [7]), 1%; in test [2] (setting [8]), 12%; in test [2] (at 50.0 µM) it was -2.65%. Also, the growth inhibition in test [3] (setting [7]) is -4%; in test [3] (setting [8]), 87% (active); in test [3] (at 50.0 µM), 42.6%; in test [4] (setting [7]) it was 0%; in test [4] (setting [8]), 20%; in test [4] (at 50.0 µM), -18.2%. Also, the growth inhibition in test [5] (setting [7]) is 38%; in test [5] (setting [8]) it was 70% (active); in test [5] (at 50.0 µM), 84% (active); in test [6] (setting [7]), -1%; in test [6] (setting [8]) it was 60%; in test [6] (at 50.0 µM), 10%.
